Data taken from the supplement of paper PMC10849652.
About 7,900 targets were measured; listed, in parts, are those with a hit and a random draw of the rest. About 0.6% of all pairs of compound and target were hits. A number with no mark means an inactive call.

Key:
Experiment in all cases: log2 fold change, soluble protein after heating vs DMSO (PISA); higher = thermal stabilisation; K562 cells, 10 uM, 30 min; active = over 0.2 and 3.5 SD of the protein, either way, in both replicates (recomputed)
[1] = compound: CC[C@@H]1C(=O)N(C)c2cnc(Nc3ccc(C(=O)NC4CCN(C)CC4)cc3OC)nc2N1C1CCCC1
Outline: (§1)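 Soluble protein was quantified by TMTpro 16plex LC-MS/MS after channel sums were equalised. It was obtained as the supernatant after 21,000xg for 90 min from pooled aliquots of K562 cells (2×10^6 cells/mL, 10 μM compound, 30 min) heated for 3 min across 48°C-58°C and extracted in PBS with 0.5% NP-40 at 4°C. Thermal stability values are relative to control samples and come from duplicates. They are given as log2 fold changes.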

[2] = compound: CC[C@@H]1C(=O)N(C)c2cnc(Nc3ccc(C(=O)N[C@H]4CC[C@H](N5CCN(CC6CC6)CC5)CC4)cc3OC)nc2N1C(C)C [volasertib]
Outline: as §1

[3] = compound: CC[C@H](C)[C@@H](C(=O)N[C@@H]([C@@H](C)O)C(=O)N[C@@H](CC(C)C)C(=O)[C@]1(CO1)C)NC(=O)[C@H]([C@@H](C)CC)N(C)C(=O)C [epoxomicin]
Outline: as §1

[4] = compound: CCn1c(C(=O)N(C2CC2)C2CC2)cc2c3c(ncn3C)c(Nc3cc(C)n(C)n3)nc21
Outline: as §1

[5] = compound: CN(CCOC1=CC=C(C=C1)C[C@H]2C(=O)NC(=O)S2)C3=CC=CC=N3 (racemic) [rosiglitazone]
Outline: as §1

[6] = compound: CN1CCN(c2nc(C3=C(c4c[nH]c5ccccc45)C(=O)NC3=O)c3ccccc3n2)CC1 [sotrastaurin]
Outline: as §1

[7] = compound: CN1CC[C@H](c2c(O)cc(O)c3c(=O)cc(-c4ccccc4Cl)oc23)[C@H](O)C1 [alvocidib]
Outline: as §1

[8] = compound: CN1CCc2c(c3ccccc3n2Cc2ccc(C(=O)NO)cc2)C1 [Tubastatin A]
Outline: as §1

[9] = compound: CNC(=O)C1=CC=CC=C1NC2=NC(=NC=C2Cl)NC3=C(C=C(C=C3)N4CCOCC4)OC
Outline: as §1

[10] = compound: CNCc1ccc(-c2[nH]c3cc(F)cc4c3c2CCNC4=O)cc1 [rucaparib]
Outline: as §1

[11] = compound: COC(=O)N[C@@H](C)CNc1nccc(-c2cn(C(C)C)nc2-c2cc(Cl)cc(NS(C)(=O)=O)c2F)n1 [encorafenib]
Outline: as §1

[12] = compound: CC[C@H](C)N1C=C(C2=C(C=C(C=C21)C3=CN=C(C=C3)N4CCNCC4)C(=O)NCC5=C(C=C(NC5=O)C)C)C
Outline: as §1

[13] = compound: CCn1cc(-c2ccnc3[nH]c(-c4cccc(CN(C)C)c4)cc23)c(-c2ccc(NC(=O)N(C)C)cc2)n1
Outline: as §1

[14] = compound: CN(C)CC(=O)Nc1ccc2[nH]c(=O)c3ccccc3c2c1
Outline: as §1

[15] = compound: CN1C2=C(C3=C1C(=O)N(N=C3)CC4=CC(=CC=C4)N)SC(=C2)S(=O)C
Outline: as §1

[16] = compound: CN1CCC(CNc2ccc3ncc(-c4cccc(OC(F)(F)F)c4)n3n2)CC1
Outline: as §1

[17] = compound: CN1CCN(CCOc2cc(OC3CCOCC3)c3c(Nc4c(Cl)ccc5c4OCO5)ncnc3c2)CC1 [saracatinib]
Outline: as §1

[18] = compound: CNC(=O)c1ccc(Nc2ncc(C(F)(F)F)c(NCc3nccnc3N(C)S(C)(=O)=O)n2)cc1 [defactinib]
Outline: as §1

[19] = compound: CNc1nc(-c2ccc3c(N)n[nH]c3c2)cc(N2C[C@@H](C(=O)NC3CCCCC3)CC[C@H]2C)n1
Outline: as §1

[20] = compound: COC(=O)[C@H](CCSC)NC(=O)C1=C(C=C(C=C1)NC[C@H](CS)N)C2=CC=CC=C2
Outline: as §1

Sequence of UniProt Q9NQZ7 (Q9NQZ7 whole entry, looked up): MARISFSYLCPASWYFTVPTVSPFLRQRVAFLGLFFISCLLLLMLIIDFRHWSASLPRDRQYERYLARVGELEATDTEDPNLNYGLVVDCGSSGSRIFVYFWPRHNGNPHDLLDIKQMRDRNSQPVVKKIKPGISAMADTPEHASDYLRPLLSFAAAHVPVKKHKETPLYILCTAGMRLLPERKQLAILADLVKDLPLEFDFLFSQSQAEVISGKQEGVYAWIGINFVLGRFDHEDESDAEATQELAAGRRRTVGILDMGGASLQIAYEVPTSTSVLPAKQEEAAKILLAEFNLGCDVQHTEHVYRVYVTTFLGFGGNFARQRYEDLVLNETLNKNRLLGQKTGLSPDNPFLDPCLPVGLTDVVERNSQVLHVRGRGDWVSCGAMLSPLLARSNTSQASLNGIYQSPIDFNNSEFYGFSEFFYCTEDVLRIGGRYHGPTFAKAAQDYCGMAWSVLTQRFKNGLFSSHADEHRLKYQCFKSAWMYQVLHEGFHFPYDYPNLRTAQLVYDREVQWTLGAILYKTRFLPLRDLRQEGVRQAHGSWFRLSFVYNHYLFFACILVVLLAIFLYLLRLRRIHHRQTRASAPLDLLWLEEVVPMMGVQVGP
Sequence of UniProt P68104 (P68104 whole entry, looked up): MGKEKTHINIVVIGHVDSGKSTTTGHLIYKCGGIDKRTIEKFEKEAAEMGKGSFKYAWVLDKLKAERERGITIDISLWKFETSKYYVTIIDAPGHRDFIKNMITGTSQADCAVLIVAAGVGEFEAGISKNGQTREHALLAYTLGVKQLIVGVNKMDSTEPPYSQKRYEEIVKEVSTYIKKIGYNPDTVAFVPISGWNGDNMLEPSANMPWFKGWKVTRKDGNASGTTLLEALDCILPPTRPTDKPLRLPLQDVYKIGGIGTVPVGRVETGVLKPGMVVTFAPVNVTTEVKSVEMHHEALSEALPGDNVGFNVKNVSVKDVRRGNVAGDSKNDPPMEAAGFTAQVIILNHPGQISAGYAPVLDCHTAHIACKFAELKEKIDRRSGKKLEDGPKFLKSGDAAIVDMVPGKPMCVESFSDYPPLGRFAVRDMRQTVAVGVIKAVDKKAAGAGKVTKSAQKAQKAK
Sequence of UniProt Q9NWS6 (Q9NWS6 whole entry, looked up): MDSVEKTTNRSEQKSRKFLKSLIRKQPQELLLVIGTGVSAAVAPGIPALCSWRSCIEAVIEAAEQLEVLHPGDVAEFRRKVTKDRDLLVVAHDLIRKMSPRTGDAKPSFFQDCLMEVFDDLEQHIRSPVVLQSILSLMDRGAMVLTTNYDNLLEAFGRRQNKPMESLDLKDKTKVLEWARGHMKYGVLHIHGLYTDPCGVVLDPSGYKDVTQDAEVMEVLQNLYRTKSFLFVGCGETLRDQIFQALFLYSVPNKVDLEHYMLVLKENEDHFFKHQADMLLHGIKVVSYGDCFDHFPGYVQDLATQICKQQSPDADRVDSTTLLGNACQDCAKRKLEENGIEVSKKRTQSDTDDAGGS
Sequence of UniProt Q96GE9 (Q96GE9 whole entry, looked up): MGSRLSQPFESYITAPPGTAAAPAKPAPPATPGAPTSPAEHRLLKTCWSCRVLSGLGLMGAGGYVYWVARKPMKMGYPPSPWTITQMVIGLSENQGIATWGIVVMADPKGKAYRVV
Sequence of UniProt Q07973 (Q07973 whole entry, looked up): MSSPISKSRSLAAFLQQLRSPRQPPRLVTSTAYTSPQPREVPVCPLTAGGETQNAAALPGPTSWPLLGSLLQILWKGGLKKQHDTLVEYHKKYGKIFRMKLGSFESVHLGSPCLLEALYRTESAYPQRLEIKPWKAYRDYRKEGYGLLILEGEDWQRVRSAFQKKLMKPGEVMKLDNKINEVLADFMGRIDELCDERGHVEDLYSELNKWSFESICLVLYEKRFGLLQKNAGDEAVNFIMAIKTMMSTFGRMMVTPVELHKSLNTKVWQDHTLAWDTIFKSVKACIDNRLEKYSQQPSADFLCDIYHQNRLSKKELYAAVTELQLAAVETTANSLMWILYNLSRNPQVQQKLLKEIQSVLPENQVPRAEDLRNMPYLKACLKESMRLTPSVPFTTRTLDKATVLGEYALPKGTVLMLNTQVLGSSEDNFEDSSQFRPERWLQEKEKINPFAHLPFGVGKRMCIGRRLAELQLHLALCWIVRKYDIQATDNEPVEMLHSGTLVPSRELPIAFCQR
Sequence of UniProt Q8N8J7 (Q8N8J7 whole entry, looked up): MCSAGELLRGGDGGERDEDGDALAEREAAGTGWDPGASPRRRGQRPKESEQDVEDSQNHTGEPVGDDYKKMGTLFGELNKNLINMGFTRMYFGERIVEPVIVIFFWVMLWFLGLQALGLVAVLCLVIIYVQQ
Sequence of UniProt P39880 (P39880 whole entry, looked up): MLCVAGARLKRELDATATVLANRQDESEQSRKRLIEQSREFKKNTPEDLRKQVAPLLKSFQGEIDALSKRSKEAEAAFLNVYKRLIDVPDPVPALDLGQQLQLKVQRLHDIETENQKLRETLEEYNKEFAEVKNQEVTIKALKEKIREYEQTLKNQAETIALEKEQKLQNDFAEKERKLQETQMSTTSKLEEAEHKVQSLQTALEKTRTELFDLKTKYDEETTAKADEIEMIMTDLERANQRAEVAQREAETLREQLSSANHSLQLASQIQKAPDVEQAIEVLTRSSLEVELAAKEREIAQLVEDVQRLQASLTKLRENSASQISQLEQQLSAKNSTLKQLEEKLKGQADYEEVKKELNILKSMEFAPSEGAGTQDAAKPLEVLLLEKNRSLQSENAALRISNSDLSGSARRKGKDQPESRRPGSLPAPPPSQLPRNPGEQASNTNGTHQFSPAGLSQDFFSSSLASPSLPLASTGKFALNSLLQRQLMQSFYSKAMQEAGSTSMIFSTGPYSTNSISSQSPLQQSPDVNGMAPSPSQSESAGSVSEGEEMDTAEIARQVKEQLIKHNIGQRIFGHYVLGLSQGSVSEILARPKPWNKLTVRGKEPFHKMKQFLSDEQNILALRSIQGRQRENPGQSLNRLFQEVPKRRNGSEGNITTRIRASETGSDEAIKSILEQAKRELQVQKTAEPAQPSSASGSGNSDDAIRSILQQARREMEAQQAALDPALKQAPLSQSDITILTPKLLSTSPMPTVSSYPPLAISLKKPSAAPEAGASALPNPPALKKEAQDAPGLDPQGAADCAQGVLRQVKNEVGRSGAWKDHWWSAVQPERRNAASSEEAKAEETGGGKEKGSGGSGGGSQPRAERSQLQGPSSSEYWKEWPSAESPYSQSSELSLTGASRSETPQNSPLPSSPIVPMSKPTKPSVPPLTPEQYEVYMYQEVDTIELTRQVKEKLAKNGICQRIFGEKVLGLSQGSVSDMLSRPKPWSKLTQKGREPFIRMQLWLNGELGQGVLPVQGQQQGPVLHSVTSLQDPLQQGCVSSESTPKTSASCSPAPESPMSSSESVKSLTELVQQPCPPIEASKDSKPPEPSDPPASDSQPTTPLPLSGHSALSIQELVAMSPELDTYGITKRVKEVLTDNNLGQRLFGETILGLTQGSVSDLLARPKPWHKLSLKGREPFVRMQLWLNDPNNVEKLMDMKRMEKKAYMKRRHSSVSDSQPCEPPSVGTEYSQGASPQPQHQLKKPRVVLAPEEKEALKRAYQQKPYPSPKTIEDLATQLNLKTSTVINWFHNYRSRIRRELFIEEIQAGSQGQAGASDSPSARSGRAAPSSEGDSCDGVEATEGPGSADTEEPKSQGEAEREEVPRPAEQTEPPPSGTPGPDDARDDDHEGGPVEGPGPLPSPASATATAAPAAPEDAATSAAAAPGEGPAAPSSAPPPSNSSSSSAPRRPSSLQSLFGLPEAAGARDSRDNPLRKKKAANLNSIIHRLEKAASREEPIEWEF
Sequence of UniProt Q96KP1 (Q96KP1 whole entry, looked up): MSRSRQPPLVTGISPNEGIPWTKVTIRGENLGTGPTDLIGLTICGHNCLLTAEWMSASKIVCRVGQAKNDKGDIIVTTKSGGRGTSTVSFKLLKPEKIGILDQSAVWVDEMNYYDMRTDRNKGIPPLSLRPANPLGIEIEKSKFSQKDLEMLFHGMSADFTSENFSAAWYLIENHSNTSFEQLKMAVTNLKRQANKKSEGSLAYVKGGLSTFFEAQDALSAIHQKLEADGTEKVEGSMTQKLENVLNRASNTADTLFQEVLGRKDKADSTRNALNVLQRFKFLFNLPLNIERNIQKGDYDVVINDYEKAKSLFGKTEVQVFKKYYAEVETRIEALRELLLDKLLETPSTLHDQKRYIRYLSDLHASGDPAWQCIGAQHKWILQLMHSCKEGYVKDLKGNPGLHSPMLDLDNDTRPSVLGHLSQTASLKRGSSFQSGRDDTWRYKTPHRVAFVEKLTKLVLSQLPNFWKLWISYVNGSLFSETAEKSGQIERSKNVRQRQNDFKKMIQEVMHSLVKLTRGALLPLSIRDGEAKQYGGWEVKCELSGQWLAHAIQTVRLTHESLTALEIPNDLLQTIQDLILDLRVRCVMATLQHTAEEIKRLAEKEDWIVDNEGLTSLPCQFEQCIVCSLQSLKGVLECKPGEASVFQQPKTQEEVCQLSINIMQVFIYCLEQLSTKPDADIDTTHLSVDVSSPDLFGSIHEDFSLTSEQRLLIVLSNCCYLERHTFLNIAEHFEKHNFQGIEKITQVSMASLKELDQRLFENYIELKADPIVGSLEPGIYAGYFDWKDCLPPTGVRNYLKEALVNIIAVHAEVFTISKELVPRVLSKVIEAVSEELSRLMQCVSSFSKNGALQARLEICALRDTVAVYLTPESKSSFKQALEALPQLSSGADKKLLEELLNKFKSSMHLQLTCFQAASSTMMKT
Sequence of UniProt Q9H2P9 (Q9H2P9 whole entry, looked up): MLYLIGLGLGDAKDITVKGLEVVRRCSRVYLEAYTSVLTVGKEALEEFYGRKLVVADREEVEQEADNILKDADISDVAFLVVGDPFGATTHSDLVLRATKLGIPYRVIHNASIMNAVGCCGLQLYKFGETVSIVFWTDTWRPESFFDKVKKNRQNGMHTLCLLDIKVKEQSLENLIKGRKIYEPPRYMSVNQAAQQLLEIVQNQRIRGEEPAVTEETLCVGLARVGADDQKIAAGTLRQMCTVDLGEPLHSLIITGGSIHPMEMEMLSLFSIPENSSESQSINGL

| Target | log2 fold change [1] | log2 fold change [2] | log2 fold change [3] | log2 fold change [4] | log2 fold change [5] | log2 fold change [6] | log2 fold change [7] | log2 fold change [8] | log2 fold change [9] | log2 fold change [10] | log2 fold change [11] | log2 fold change [12] | log2 fold change [13] | log2 fold change [14] | log2 fold change [15] | log2 fold change [16] | log2 fold change [17] | log2 fold change [18] | log2 fold change [19] | log2 fold change [20] |
| --- | --- | --- | --- | --- | --- | --- | --- | --- | --- | --- | --- | --- | --- | --- | --- | --- | --- | --- | --- | --- |
| DYNC1I2 isoform 2 (UniProt Q13409) | 0.012 | 0.045 | -0.06 | 0.086 | -0.022 | 0.062 | 0 | -0.028 | -0.021 | -0.034 | -0.108 | – | – | – | – | – | – | – | – | – |
| FAM241A (UniProt Q8N8J7) | -0.026 | 0.007 | – | 0.057 | 0.011 | -0.632 (active) | -0.046 | -0.035 | 0.042 | 0.006 | -0.009 | -0.002 | 0.037 | -0.093 | 0.059 | 0.08 | -0.012 | 0.013 | -0.003 | 0.03 |
| EXOC2 (UniProt Q96KP1) | -0.13 | -0.463 | 0 | -0.089 | 0.01 | -0.214 | -0.01 | 0.044 | 0.064 | 0.136 | 0.126 | -0.041 | 0.044 | 0.058 | 0.123 | -0.386 (active) | -0.058 | -0.096 | -0.004 | -0.085 |
| EHBP1L1 (UniProt Q8N3D4) | -0.035 | -0.307 (active) | 0.072 | 0.012 | 0.094 | -0.082 | -0.049 | 0.098 | -0.002 | 0.1 | 0.127 | 0.091 | -0.055 | 0.029 | 0.077 | 0.101 | -0.065 | -0.089 | -0.008 | -0.017 |
| DYRK1A isoform 2 (UniProt Q13627) | 0.015 | -0.005 | 0.048 | -0.012 | 0.036 | 0.022 | -0.135 | 0.058 | -0.264 (active) | 0.036 | 0.014 | 0.104 | -0.05 | 0.014 | -0.024 | -0.086 | -0.046 | 0.03 | 0.029 | -0.021 |
| DOCK8 (UniProt Q8NF50) | 0.01 | – | 0.119 | -0.208 | 0.028 | -0.398 | 0.149 | 0.166 | -0.163 | 0.044 | -0.079 | 0.004 | -0.094 | -0.009 | 0.258 | 0.137 | -0.241 | 0.242 | -0.06 | -0.154 |
| CWF19L2 (UniProt Q2TBE0) | -0.051 | -0.107 | – | -0.131 | – | -0.15 | 0.081 | -0.079 | -0.034 | 0.102 | -0.002 | – | 0.094 | – | 0.231 | 0.21 | -0.089 | – | -0.014 | – |
| CYB561A3 isoform 2 (UniProt Q8NBI2) | -0.058 | 0.103 | – | -0.007 | 0.052 | 0.001 | -0.043 | 0.047 | 0.025 | 0.395 (active) | -0.014 | -0.089 | -0.241 | – | -0.021 | 0.032 | 0.019 | – | -0.068 | – |
| ENTPD7 (UniProt Q9NQZ7) | -0.204 | -0.233 | 0.032 | 0.032 | 0.061 | 0.17 | – | 0.064 | -0.162 | -0.078 | -0.26 | 0.08 | – | – | -0.021 | – | 0.155 | – | 0.136 | – |
| FAM177A1 isoform 2 (UniProt Q8N128) | -0.039 | -0.108 | 0.045 | -0.001 | 0.012 | -0.021 | -0.011 | 0.045 | -0.094 | 0.001 | -0.029 | 0.006 | 0.045 | -0.012 | -0.023 | -0.259 (active) | 0.092 | -0.054 | -0.042 | -0.065 |
| ESS2 (UniProt Q96DF8) | -0.025 | -0.245 (active) | -0.012 | 0.026 | -0.008 | -0.025 | 0.113 | -0.055 | -0.038 | -0.013 | -0.012 | -0.077 | 0.036 | -0.032 | 0.024 | -0.012 | 0.041 | 0 | -0.142 | 0.01 |
| DMAC1 (UniProt Q96GE9) | 0.269 | 0.016 | -0.084 | 0.057 | -0.025 | 0 | -0.003 | 0.031 | -0.077 | -0.124 | -0.105 | -0.038 | -0.041 | 0.001 | -0.007 | 0.015 | -0.509 (active) | -0.048 | 0.005 | -0.019 |
| CUX1 isoform 3 (UniProt P39880) | 0.008 | -0.153 | 0.027 | -0.041 | 0.125 | -0.003 | -0.02 | 0.021 | 0.012 | 0.037 | -0.018 | 0.036 | -0.008 | -0.019 | 0.004 | -0.123 | 0.002 | -0.065 | -0.062 | 0.01 |
| FAM118A (UniProt Q9NWS6) | -0.812 (active) | -0.54 | 0.118 | – | -0.02 | -0.135 | -0.168 | 0.029 | – | 0.29 | -0.172 | 0.136 | -0.075 | 0.222 | -0.007 | -0.142 | -0.138 | -0.179 | 0.068 | -0.079 |
| DPH5 isoform 5 (UniProt Q9H2P9) | 0.047 | 0.08 | 0.049 | -0.055 | 0.013 | -0.017 | -0.064 | -0.022 | 0.07 | -0.061 | 0.025 | -0.022 | -0.018 | -0.013 | -0.115 | 0.034 | -0.007 | 0 | 0 | 0.004 |
| EIF4G3 isoform 3 (UniProt O43432) | -0.074 | -0.165 | – | 0.012 | 0.019 | -0.038 | -0.018 | -0.016 | -0.019 | 0.519 | 0.031 | 0.007 | – | 0.039 | 0.021 | – | -0.076 | 0.04 | -0.056 | -0.025 |
| EEF1A1 (UniProt P68104) | -0.19 | 0.098 | 0.148 | 0.021 | -0.326 | -0.082 | -0.885 (active) | -0.096 | 0.007 | 0.146 | -0.009 | 0.131 | – | 0.165 | -0.121 | – | 0.093 | -0.079 | 0.102 | -0.059 |
| CYP24A1 (UniProt Q07973) | 0.252 | 0.379 | – | -0.126 | -0.205 | – | – | 0.365 | -0.075 | 0.115 | 0.075 | -0.209 | 0.065 | -0.175 | 0.288 | 0.198 | -0.144 | 0.394 | 0.078 | 0.016 |
